Source: PubChem BioAssay (several laboratories)
In the library only some 3.3% were active in any assay of this set; here they are far more common.
Efflux pump inh – inhibitors of Candida antifungal efflux pumps expressed in yeast | S. cerevisiae Candida pump triplex, Nile Red efflux | inhibition, % at 10 µM | hit rate 0.44% among 330,000;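 active = plate passing quality check with inhibition over a set limit, or well fluorescence over plate mean plus 4 SD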;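 also: Nile Red retained in pooled yeast measured as flow cytometry median fluorescence; 0% = buffer negative control and 100% = Enniatin B positive control; higher means more Nile Red kept so more efflux inhibition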
Cl transport mod – modulates chloride dependent transport by human KCC2; KCC2 cells, thallium flux FluoZin-2 fluorescence; B-score of Tl+ flux slope (higher = more flux/activation; lower = inhibition) at 10 µM; hit rate 2.2% among 190,000;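 active = thallium flux slope and its plate-corrected score both differing from the plate sample mean at a set confidence after two filtering rounds, in either direction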;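 also: slope of fluorescence scaled to starting intensity during 10 to 20 s after thallium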
Target sequence (Q9H2X9 whole entry, looked up): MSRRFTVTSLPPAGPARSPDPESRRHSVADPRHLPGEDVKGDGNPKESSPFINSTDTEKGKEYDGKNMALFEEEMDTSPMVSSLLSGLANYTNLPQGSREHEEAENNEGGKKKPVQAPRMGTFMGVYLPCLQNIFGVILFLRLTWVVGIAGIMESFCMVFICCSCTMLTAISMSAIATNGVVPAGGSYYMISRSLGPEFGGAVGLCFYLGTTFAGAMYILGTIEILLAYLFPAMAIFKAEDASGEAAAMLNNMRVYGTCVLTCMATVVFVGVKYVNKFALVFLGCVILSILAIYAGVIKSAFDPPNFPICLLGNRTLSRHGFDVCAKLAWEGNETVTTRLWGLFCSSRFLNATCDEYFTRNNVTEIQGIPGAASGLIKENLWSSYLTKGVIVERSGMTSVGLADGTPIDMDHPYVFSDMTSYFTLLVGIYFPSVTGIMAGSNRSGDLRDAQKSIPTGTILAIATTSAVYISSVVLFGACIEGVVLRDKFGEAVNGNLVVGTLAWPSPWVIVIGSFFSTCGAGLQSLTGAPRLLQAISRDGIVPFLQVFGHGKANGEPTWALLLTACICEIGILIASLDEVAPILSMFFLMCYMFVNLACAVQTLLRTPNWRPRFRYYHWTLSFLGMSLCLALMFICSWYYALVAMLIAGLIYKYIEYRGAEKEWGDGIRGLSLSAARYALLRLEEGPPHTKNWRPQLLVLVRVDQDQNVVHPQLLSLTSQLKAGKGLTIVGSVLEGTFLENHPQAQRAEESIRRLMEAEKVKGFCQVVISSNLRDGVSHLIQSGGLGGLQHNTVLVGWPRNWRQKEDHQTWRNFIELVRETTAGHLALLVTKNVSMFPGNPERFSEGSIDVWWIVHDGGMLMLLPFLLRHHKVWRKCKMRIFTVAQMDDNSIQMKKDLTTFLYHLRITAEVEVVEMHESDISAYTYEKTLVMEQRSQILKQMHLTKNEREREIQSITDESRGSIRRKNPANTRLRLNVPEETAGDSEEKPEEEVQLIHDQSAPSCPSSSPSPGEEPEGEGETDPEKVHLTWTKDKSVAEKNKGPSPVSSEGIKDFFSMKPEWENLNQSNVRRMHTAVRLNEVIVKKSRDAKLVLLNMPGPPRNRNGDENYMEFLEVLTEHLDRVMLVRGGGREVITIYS
PHOSPHO1 inh – inhibitors of human PHOSPHO1 phosphatase; Q8TCT1; recombinant PHOSPHO1, absorbance phosphatase assay; inhibition, % at 13.3 µM; hit rate 1.1% among 290,000; AID 1565; in the data active = inhibition above about 60%
Calb FLC – C. albicans growth modulation with fluconazole. C. albicans CaCi-2 (fluconazole-resistant clinical isolate) + fluconazole, Alamar Blue growth, 48 h. growth inhibition, % (concentration not given with the values). hit rate 0.57% among 300,000;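 active = growth inhibition above about 58% in most replicates, limit read from the data, passing the limit was not always enough; inconclusive = exactly half the replicates above a set limit; inactive = most replicates below a set limit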;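 also: all wells also contain fluconazole at 8 µg/ml as a sub-toxic cotreatment; 0% = median of DMSO wells and 100% = median of geldanamycin control wells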
H9c2 protect – protects H9c2 cardiomyocytes from peroxide injury | H2O2 injury protection, ATPLite, 2 h | protection from H2O2 cell death, % at 20 µM | hit rate 0.63% among 360,000 | AID 588492;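 active = compounds giving at least 50% protection of heart cells from peroxide-induced death in the single-dose screen, raw or plate-pattern-corrected value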;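 also: 0% = DMSO wells with peroxide and 100% = DMSO wells without peroxide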
* hit, by the source's call; ? = inconclusive; nt = no result given.

SMILES	Efflux pump inh	Cl transport mod	PHOSPHO1 inh	Calb FLC	H9c2 protect
Oc1ccc2ccccc2c1N=Nc1ccccn1	0	3	-50	0	13
S=c1nc(C2COc3ccccc3O2)[nH][nH]1 (centres undefined)	0	0.046	37	-19	-6
Cc1ccc(S(=O)(=O)Nc2ccc(N3CCOCC3)nc2)cc1	0	0.3	2	-12	0
COc1ccc(NC(=O)c2cccs2)cc1C(=O)N1CCN(c2ccccc2)CC1	0	nt	22	-2	-2
C/C(CC(C)(C)C1CCCCC1)=N\NC(N)=S	0	1.6	4	104*	-15
CCCCn1c(SCC(=O)c2ccc(O)c(O)c2)nc2ccsc2c1=O	0	-0.84	2	107*	92*
CN1/C(=C/c2cccc[n+]2C)Sc2ccccc21	0	nt	34	43	-17
Oc1c(Br)cc(Br)c(/C=N/n2c(-c3ccccc3)n[nH]c2=S)c1Br	0	nt	-107	79*	-11
COc1ccccc1NC(=O)OC(C)c1ccc(Cl)cc1 (centres undefined)	0	nt	19	8	-3
COc1ccc(-c2nn3c(-c4ccco4)nnc3s2)cc1OC	0	-0.94	-6	6	77*
O=[N+]([O-])c1ccc(Sc2cccc3cccnc23)cc1	0	-0.29	4	-9	-4
O=C(CCSCCC(=O)NN=Cc1ccccc1O)NN=Cc1ccccc1O	nt	nt	nt	nt	58*
COc1cc([N+](=O)[O-])cc(/C=N/NC(=O)c2cc(-c3ccccc3)nc3ccccc23)c1O	0	-0.98	-3	89*	33
CC(Nc1cccc(C(=O)NC2CC2)c1)c1nnc(-c2ccccc2)o1 (centres undefined)	0	nt	nt	nt	-2
O=C(N/N=C/c1ccccn1)c1cc(C2CC2)nc2ccccc12	0	nt	10	-3	55*
COc1ccc(/C=C(/NC(=O)c2ccc(C)cc2)C(=O)NCc2ccncc2)cc1	0	nt	70*	2	0
C=CCSc1nc(-c2ccc(OC)cc2)c(C#N)c(=O)n1CC=C	nt	-1.3	60*	20	-26
COc1ccc(/C=C(\NC(=O)c2ccccc2)C(=O)N/N=C/c2ccncc2)cc1	0	-0.4	65*	-3	4
CCOc1ccc(S(=O)(=O)N2CCCC(C(=O)Nc3cccc(C)c3)C2)cc1 (centres undefined)	0	nt	18	5	-8
CC(C)(C)NC(=S)N/N=C/c1cc(Br)c(O)c(Br)c1	0	nt	nt	76*	-6
Cc1ccc(S(=O)(=O)C/N=C(/NC(=S)N(c2ccccc2)c2ccccc2)c2ccccc2)cc1	0	0.0043	66*	8	-2
Cc1cc(Cl)ccc1Oc1ccc(C(N)=O)cc1[N+](=O)[O-]	0	0.0011	-14	56	-8
CC1Sc2ccc(S(=O)(=O)CCC(=O)NCc3cccs3)cc2NC1=O (centres undefined)	0	nt	17	-5	2
O=C(N/N=C/c1ccccc1O)c1cc[n+]([O-])cc1	0	nt	15	-1	54*
CC(C)N(C)CCOC(=O)c1ccccc1Cl	0	0.038	-10	-8	-10
SMILES	Efflux pump inh	Cl transport mod	PHOSPHO1 inh	Calb FLC	H9c2 protect
COc1ccc(C2CC(=O)C=C(NCc3ccc4c(c3)OCO4)C2)cc1 (centres undefined)	0	-0.67	61*	-11	-3
CCC(Cc1ccccc1)NS(=O)(=O)c1c(C)nc2scc(C)n2c1=O (centres undefined)	0	nt	-10	10	1
COc1ccc([C@H]2N[C@]3(CCCN(Cc4cccn4C)C3=O)[C@H]3C(=O)N(Cc4ccccc4)C(=O)[C@@H]23)cc1	nt	nt	nt	nt	-4
COc1ccc(-c2ccc(CN3C(C(C)C)C(=O)N(Cc4cn(CC5CCCCC5)nn4)CCS3(=O)=O)cc2)cc1OC (centres undefined)	nt	nt	nt	nt	-7
NNC(=O)c1cc(O)c(O)c(O)c1	0	0.021	-8	95*	2
COCCN(C(=O)COC(=O)CSc1ccc2ccccc2c1)c1c(N)n(Cc2ccccc2)c(=O)[nH]c1=O	0	nt	nt	3	-2
C/C(=N\Nc1ccc(Cl)cc1)c1ccccn1	0	-0.2	94*	3	0
Cc1ccc(/C=C2\SC(=S)N(NS(=O)(=O)c3ccc(C)cc3)C2=O)cc1	0	nt	-24	-1	-4
